Hits are enriched below; roughly 3% of the tested compounds scored in any of these assays.
SENP8 block-1 – human SENP8 protease inhibitors, primary screen, biochemical, fluorescence, Nedd8 protein substrate, uHTS; Sentrin-specific protease 8 (Homo sapiens), Q96LD8; recombinant SENP8; inhibition, % at 20 µM; hit rate 0.64% among 360,000; in the data active = inhibition mostly above about 40%, no sharp cut-off; inactive = mostly below about 27%
SENP7 block – SENP7 protease inhibitors, primary screen, biochemical, luminescence, uHTS; Sentrin-specific protease 7 (Homo sapiens), Q9BQF6; recombinant SENP7, Z-RLRGG-aminoluciferin luminescence, 40 min; inhibition, % at 5 µM; hit rate 1.5% among 330,000; AID 434973, 2010;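 active = inhibition above about 50% at the single test dose, limit read from the data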
Target sequence (Q9BQF6 706-1050 limits assumed): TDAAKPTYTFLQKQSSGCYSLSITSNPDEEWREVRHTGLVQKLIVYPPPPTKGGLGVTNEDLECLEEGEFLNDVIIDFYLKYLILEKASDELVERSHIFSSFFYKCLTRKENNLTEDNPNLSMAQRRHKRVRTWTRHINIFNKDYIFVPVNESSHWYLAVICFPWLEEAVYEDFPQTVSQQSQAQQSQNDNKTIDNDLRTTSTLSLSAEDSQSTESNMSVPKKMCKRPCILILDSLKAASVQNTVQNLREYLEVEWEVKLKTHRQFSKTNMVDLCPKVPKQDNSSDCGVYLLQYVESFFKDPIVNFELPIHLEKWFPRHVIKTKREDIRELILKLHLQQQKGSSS
TRAIL sens C8 – viability loss with TRAIL in NB7+C8 cells, primary screen, TRAIL sensitizer project, cell-based, ATPlite luminescence; hit rate 1% among 360,000; inhibition (viability loss, TRAIL sensitization), % at 10 µM;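 active = compounds causing at least 50% loss of cell viability in the single-dose screen, relative to plate controls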
PPC-1+TRAIL kill – compounds killing PPC-1 cancer cells with TRAIL present, primary screen, TRAIL potentiator project, ATPLite luminescence, uHTS. PPC-1 cells + TRAIL, ATPLite viability luminescence. cell killing (% activity), % at 4 µM or 5 µM. hit rate 0.41% among 220,000. AID 1443, 2008;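 active = cell killing above 50% in the first pass at 4 µM, then a duplicate retest at 5 µM averaging 50% or more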
SENP8 block-2 – SENP8 protease inhibitors, primary screen, biochemical, luminescence; inhibition, % at 10 µM; Sentrin-specific protease 8 (Homo sapiens), Q96LD8; hit rate 1.2% among 330,000; AID 2540, 2010; purified SENP8, Z-RLRGG-aminoluciferin cleavage; in the data active = inhibition above about 50%
SENP6 inh – SENP6 protease inhibitors, primary screen, biochemical, luminescence, uHTS. Sentrin-specific protease 6 (Homo sapiens), Q9GZR1. Recombinant SENP6 catalytic domain, aminoluciferin luminescence. inhibition, % at 10 µM. hit rate 1.8% among 330,000. AID 2599, 2010;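 active = inhibition above about 50% at the single tested dose, limit read from the data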
SENP8 confirm – SENP8 protease inhibitors, retest, confirmation, biochemical, luminescence, single concentration; shares compounds with SENP7 block; Recombinant SENP8, Z-RLRGG-aminoluciferin luminescence, 60 min; inhibition, % at 12.5 µM; hit rate 40% among 6,200;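 active = mean inhibition across replicates above about 50%, limit read from the data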
SENP6 confirm – SENP6 protease inhibitors, confirmation, biochemical, luminescence, single concentration. shares compounds with SENP7 block. inhibition, % at 12.5 µM. AID 488915, 2010. hit rate 58% among 6,200. recombinant SENP6, Z-RLRGG-aminoluciferin luminescence
SENP7 confirm – SENP7 protease inhibitors, retest, confirmation, biochemical, luminescence, single concentration; shares compounds with SENP7 block; recombinant SENP7, Z-RLRGG-aminoluciferin luminescence, 40 min; inhibition, % at 12.5 µM; hit rate 69% among 6,200
Casp3 select – caspase-3 protease inhibitors, confirmation, selectivity assay for SENP inhibitor project, biochemical, single concentration; shares compounds with SENP7 block; purified caspase-3, Z-DEVD-aminoluciferin luminescence, 60 min; inhibition, % at 12.5 µM; hit rate 60% among 6,200;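 active = mean inhibition above about 50%, limit read from the data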
SENP luc ctr – luminescence interference (SENP counter-screen); shares compounds with SENP7 block; Pre-incubated SENP8/Z-RLRGG-aminoluciferin, luciferase luminescence interference; inhibition, % at 12.5 µM; hit rate 39% among 6,200; AID 488919;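 active = mean inhibition above about 50% when retested at one dose, limit read from the data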
Numbers stand for hits; n = inactive; x = not tested or not shown.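 Rule for the calls, unless noted: active = mean inhibition above about 50% in the one-dose retest (limit read from the data); inactive = the rest.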

SMILES	SENP8 block-1	SENP7 block	TRAIL sens C8	PPC-1+TRAIL kill	SENP8 block-2	SENP6 inh	SENP8 confirm	SENP6 confirm	SENP7 confirm	Casp3 select	SENP luc ctr
O=C(c1cc2c(s1)-c1ccccc1OC2)N1CCC2(CC1)OCCO2	n	84	n	n	70	84	75	75	94	84	80
O=C1N(c2nncs2)CCN1[N+](=O)[O-]	n	n	n	n	n	n	x	x	x	x	x
COc1ccc(Cn2c(N)c(C(=O)NCc3ccco3)c3nc4ccccc4nc32)cc1	n	n	n	n	n	58	n	n	n	n	n
N/C(=N\[N+](=O)[O-])N/N=C/c1ccc(O)cc1	n	79	n	n	67	92	78	75	91	92	81
N/C(=N\N=C\c1ccc(O)cc1O)N[N+](=O)[O-]	n	52	n	n	51	n	61	60	86	88	68
Nc1nonc1C(=O)N/N=C/c1ccc([N+](=O)[O-])o1	n	n	n	n	n	n	x	x	x	x	x
Nc1c(C(=O)NCc2ccco2)c2nc3ccccc3nc2n1Cc1ccc(F)cc1	n	54	n	n	75	89	n	n	n	n	n
CCCCCn1c(N)c(C(=O)NCc2cccs2)c2nc3ccccc3nc21	x	n	x	n	84	80	n	n	n	n	n
C[C@]12CC(=O)CC1CCC1C2CC[C@@]2(C)C1CC[C@@H]2O (some centres undefined)	n	n	n	x	n	n	x	x	x	x	x
COc1cc2c(cc1OC)-c1c3c(cc4c1[C@@H](C2)N(C)CC4)OCO3	n	n	n	n	n	78	n	n	n	n	n
COC(=O)c1nc(-c2ccc3c(n2)C(=O)C(N)=C(OC)C3=O)c(N)c(-c2ccc(OC)c(OC)c2O)c1C	49	n	n	n	81	76	n	n	n	n	n
O=C(Nc1ccccc1)c1c(O)[nH]c(=S)[nH]c1=O	n	61	n	x	52	63	62	54	88	82	60
O=c1[nH]c(O)c(/C=C2\C=Nc3ccc(OCc4ccccc4)cc32)c(=O)[nH]1	n	n	n	x	n	n	x	x	x	x	x
Nc1ccccc1C(=O)OCCc1ccccc1	n	75	n	x	73	76	69	75	92	60	67
COCCCn1c(N)c(C(=O)NCCC(C)C)c2nc3ccccc3nc21	n	63	n	n	77	81	n	n	n	n	n
COc1ccc(-c2nc3ccccc3c(=O)o2)cc1	n	90	55	n	n	81	63	n	75	54	n
CCCCCn1c(N)c(C(=O)NCCN2CCOCC2)c2nc3ccccc3nc21	n	n	n	n	n	n	x	x	x	x	x
COc1cc2c(cc1OC)-c1c(OC)c(OC)cc3c1C(C2)N(C)CC3 (centres undefined)	n	55	n	n	58	82	n	73	n	n	n
Nc1c(C(=O)NCc2ccco2)c2nc3ccccc3nc2n1Cc1ccccc1	n	n	n	n	n	n	x	x	x	x	x
